In the library only some 2.5% were active in any assay of this set; here they are far more common.
V-ATPase pH: yeast V-ATPase proton transport regulation by pHLuorin | S. cerevisiae, pHLuorin cytosolic pH fluorescence | response, % at 10 µM | actives 0.37% (n = 350,000) | AID 504577; in the data active = response mostly above about 7.3%, no sharp cut-off; inactive = mostly below about 5.4%; note: actives read high
SUMO Mot1 rescue: SUMOylation pathway inhibition by Mot1-301 growth rescue. AID 2716. growth rescue, % at 18.8 µM. S. cerevisiae Mot1-301 growth rescue, ATP luminescence, 38.5C; percent above DMSO median, 100 means doubled. actives 1% (n = 320,000);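 active = every valid replicate shows activation above 250% relative to neutral control wells; inactive = the rest, any valid replicate at or below 250%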;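 note: OY570 slx delta 5 strain wells were the positive control but not used for scaling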
Efflux pump inh: antifungal efflux pump inhibition, Nile Red retention; inhibition, % at 10 µM; actives 0.44% (n = 330,000); S. cerevisiae Candida pump triplex; AID 485275;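 active = plate passing quality check with inhibition over a set limit, or well fluorescence over plate mean plus 4 SD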;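 note: Nile Red retained in pooled yeast measured as flow cytometry median fluorescence; 0% = buffer negative control and 100% = Enniatin B positive control; higher means more Nile Red kept so more efflux inhibition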
AI-2 QS mod: Vibrio harveyi AI-2 quorum sensing modulation | AID 2094 | Vibrio harveyi JMH597 AI-2 luminescence/OD600 ratio, 9 h; active compounds read low; strain lacks LuxN and CqsS sensors; 0 = neutral-control median | activity change, % at 7.5 µM | actives 0.4% (n = 300,000); in the data active = activity change below about -75%, passing the limit was not always enough;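 note: luminescence divided by OD600 gain over 9 h not by final OD600 alone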
ATG4B inhibitor: inhibitors of human ATG4B cysteine protease; ATG4B cleavage of LC3-PLA2, NBD-HPC fluorescence, 1 h; actives 0.51% (n = 340,000); Q9Y4P1; inhibition, % at 8.33 µM; in the data active = inhibition above about 40%
Target sequence (Q9Y4P1 whole entry, looked up): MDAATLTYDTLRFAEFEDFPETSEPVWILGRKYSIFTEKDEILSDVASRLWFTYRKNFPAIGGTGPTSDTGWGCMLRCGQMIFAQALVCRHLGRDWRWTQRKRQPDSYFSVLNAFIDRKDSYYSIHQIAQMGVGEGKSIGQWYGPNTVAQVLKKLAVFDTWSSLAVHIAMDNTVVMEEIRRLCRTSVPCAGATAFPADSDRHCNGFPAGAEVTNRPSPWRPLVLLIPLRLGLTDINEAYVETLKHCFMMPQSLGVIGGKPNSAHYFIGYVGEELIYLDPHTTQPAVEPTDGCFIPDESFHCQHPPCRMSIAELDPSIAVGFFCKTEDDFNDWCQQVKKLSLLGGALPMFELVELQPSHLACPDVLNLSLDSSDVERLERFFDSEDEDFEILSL
* marks the source's active call; other numbers are inactive results; i = inactive; u = inconclusive; x = no result given.

SMILES	V-ATPase pH	SUMO Mot1 rescue	Efflux pump inh	AI-2 QS mod	ATG4B inhibitor
Cc1cccc(S(=O)(=O)NNC(=O)c2sc(C)nc2C)c1	1	-15	0	16	3
O=C(OCc1ccc([N+](=O)[O-])cc1Cl)c1cnccn1	5	-8	0	-63	5
CCOc1ccccc1-c1c2cc(O)c(=O)cc-2oc2cc(O)c(O)cc12	75*	x	x	x	i
CCCOc1ccc(C(=O)NNC(=S)NC(C)=O)cc1	0	-21	0	u	8
N#CC1=C(N)C2=C(N3CCCCC3)CCCC2C1(C#N)C#N (stereo not given)	-1	-7	0	10	-1
O=C(/C=C/c1cccc([N+](=O)[O-])c1)Nc1ccc(NC(=O)c2cccs2)cc1	0	474*	-1	7	-9
CC(=O)Nc1ccc(NC(=O)C(C)OC(=O)CCc2c[nH]c3ccccc23)cc1 (stereo not given)	0	-4	0	10	-4
O=C(NCCc1ccccc1)/C(=N\O)c1ccccc1	0	75	0	-79*	-1
Cc1scc(C(=O)N/N=C/c2ccco2)c1C	1	8	0	18	-9
C#CCOCCOCCOCCNc1nc(N2CCN(C(=O)CCCCCCCCCCNC(=O)[C@H]([C@@H](C)CC)n3cc(CCCCN=C(N)N)nn3)CC2)nc(N2CCN(C(=O)CCCCCCCCCCNC(=O)[C@H](CCCN=C(N)N)n3cc(C[C@@H](C)CC)nn3)CC2)n1	x	197	6.2*	x	x
COc1ccc(N(CC(=O)Nc2ccc(OC)c(OC)c2)S(=O)(=O)c2ccccc2)cc1Cl	-3	10	0	6	-12
COc1ccc(N(CC(=O)NCc2ccc(F)cc2)C(=O)c2snc(C(N)=O)c2N)cc1OC	0	-4	0	x	10
CC(C)(C)c1cc(C(=O)N2CCc3ccccc32)ccn1	17*	11	0	4	1
NS(=O)(=O)c1cccc(NS(=O)(=O)c2ccc3ccccc3c2)c1	-2	-8	0	-97*	-9
Cc1ccc(N(C(=O)CNC(=O)c2ccco2)C(C(=O)NC2CCCCC2)c2cccnc2)cc1C (stereo not given)	2	-2	0	49	1
O=c1[nH]c(=O)n([C@H]2C[C@H](O)[C@@H](CO)O2)cc1F	-2	115	0	-99*	0
O=C(NNC(=O)c1ccncc1)Nc1cccc([N+](=O)[O-])c1	-3	430*	0	8	-3
CCNC(=S)Nc1ccc(Oc2ccccc2)cc1	2	x	0	-11	0
O=C(COC(=O)CN=C1NS(=O)(=O)c2ccccc21)Nc1ccccc1OC(F)F	15*	-9	0	36	2
Cc1[nH]c2ccccc2c1/C=C/c1cc[n+](C)cc1	13*	x	x	13	-2
COc1ccc(C(=O)CC(=O)Nc2ccc([N+](=O)[O-])cc2)cc1	6	-1	0	-90*	-3
Cc1cc(C)cc(NC(=O)c2ccc([N+](=O)[O-])o2)c1	3	x	x	-110*	-5
Cc1cccc(C(=O)OCC(=O)NCCNC(=O)COC(=O)c2cccc(C)c2C)c1C	2	0	0	19	-1
O=C(C#Cc1ccccc1)Nc1ccccc1F	0	-13	0	-87*	-6
COC(=O)CSc1nnc(CSc2nc(C)cc(C)n2)n1Cc1ccco1	-2	-6	0	30	5
SMILES	V-ATPase pH	SUMO Mot1 rescue	Efflux pump inh	AI-2 QS mod	ATG4B inhibitor
O=C(N/N=C/c1ccc([N+](=O)[O-])o1)c1ccc(O)cc1	-2	0	0	-128*	2
NNc1nc2c(F)cccc2s1	-3	-4	0	12	-5
Cc1[nH]c(-c2ccccn2)nc(=S)c1Cl	1	2	0	-88*	-5
COc1ccc(-c2cc(CS(=O)(=O)c3ccccc3)on2)cc1	0	-3	0	9	13
Cc1ccc(/C=C2\SC(=S)N(/N=C/c3cc([N+](=O)[O-])ccc3O)C2=O)o1	-2	-5	0	19	47*
CC(=O)SC(C[N+](=O)[O-])c1cn(C(C)=O)c2ccccc12 (stereo not given)	2	404*	0	36	-6
O=C(c1c[nH]c2ccccc12)C(Cl)c1ccccc1 (stereo not given)	3	-16	0	-18	0
COc1ccc(NC(=O)CNCCC2=CCCCC2)cc1	-3	11	0	10	1
CC1=C(C)CC2C(=O)N(Cc3ccccc3)C(=O)C2C1 (stereo not given)	0	102	0	12	-1
CN(C)c1ccc(/C=C/C=N/Nc2nc(N3CCOCC3)nc(N3CCOCC3)n2)cc1	2	x	0	22	-11
CCCCn1c(NS(=O)(=O)c2ccccc2)c(S(=O)(=O)c2ccc(C)cc2)c2nc3ccccc3nc21	0	3	0	-20	75*
COc1ccc(CCNC(=O)C(=O)NCc2ccccn2)cc1	0	109	0	-79*	-5
Cc1cc(NC(=O)Cc2cccs2)no1	-5	10	0	x	16
Cn1c(SCC(=O)Nc2ccc(NC(=O)c3cccc(F)c3)cc2)nnc1-c1ccncc1	-3	32	0	-4	0
N#Cc1nc(-c2cccs2)oc1NCc1ccccc1	0	5	0	-91*	-4
Cc1nc(SCC(=O)NC(=O)NCc2ccccc2)nc(C)c1C	5	x	0	5	-19
CCOC(=O)c1c(C)c(C(=O)Nc2ccccc2)c(C)n1CC	20*	78	0	8	9
O=C(CC12CC3CC(CC(C3)C1)C2)NCC(c1ccc(F)cc1)N1CCOCC1 (stereo not given)	-2	x	0	11	-4
COCCCNCCOCCSc1ccc(Cl)cc1	0	279*	0	29	0
O=C(Nc1ccccc1)OCCN1CCN(Cc2ccccc2)CCC1=O	-5	2	0	28	-7
Cc1ccc(C)n1/N=C1/NC(=O)CS1	4	2	0	14	41*
O=C(CNC(=O)c1cccs1)NCC(=O)OCc1c(Cl)cccc1Cl	4	7	0	35	0
Nc1nc(N)nc(-c2ccc([N+](=O)[O-])o2)n1	3	x	x	x	-6
Cc1ccc(NC(=O)c2ccc(OC(=O)c3ccco3)cc2)cc1	-3	361	0	21	2
CC1CCN(Cc2c(O)ccc3c2O/C(=C\c2ccco2)C3=O)CC1	1	-2	0	30	5
O=C1NC[C@H](Cc2ccc(O)cc2)N(CC2CCCCC2)C1=O	-1	73	0	-1	-12
NS(=O)(=O)c1ccc(NC(=O)Nc2ccc(C(F)(F)F)cc2)cc1	-2	-30	0	8	-11
CCOC(=O)c1cnc(SC)nc1Oc1cccc(NS(=O)(=O)c2ccc(C)cc2)c1	1	2	0	16	-14
CCn1cc(C(=O)N[C@H](C)c2ccccc2)c(=O)c2cc(F)c(N3CCN(C)CC3)cc21	0	815*	0	7	-5
O=C(O)/C=C/C(=O)c1ccc2c(c1)CCc1ccccc1-2	1	-26	0	-89*	16
